Screens from PubChem BioAssay.
BaF3 parental = parental Ba/F3 cell viability inhibition, counter-screen for JAK2V617F inhibitor project, murine pro-B, CellTiter-Glo luminescence; CellTiter-Glo ATP luminescence; inhibition, % at 5.6 µM; 1.1% of 220,000 active; AID 1486, 2009;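 active means inhibition above a per-campaign cutoff, the mean inhibition of all tested compounds plus 3 SD, cut at about 27% in these data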;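 further: 0% = DMSO wells and 100% = JAK Inhibitor I control wells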
aSyn 5UTR inh = MLPCN primary screen, SNCA 5' untranslated region; alpha-synuclein 5'UTR reporter, inhibitor activity; inhibition, % (tested at 7.5 µM); 0.82% of 300,000 active; AID 1813, 2009; in the data active means inhibition above about 60%;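 further: H4 neuroglioblastoma cells stably carrying SNCA 5'UTR luciferase fusion; 0% = DMSO wells and 100% = positive control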
APP transl inh = inhibitors of APP translation via 5'UTR reporter, primary screen, APP 5'UTR luciferase, SH-SY5Y cells | SH-SY5Y APP 5'UTR-luciferase reporter, luminescence | inhibition, % at 2 µM | 0.82% of 190,000 active | AID 1285, 2008;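 active means inhibition above a set limit, derived from the sample mean plus 3 SD, cut at about 45% in these data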
IEC-6 tox = cytotoxicity in IEC-6 intestinal epithelial cells, primary screen, cytotoxicity control for KLF5 inhibitor project, cell-based, luminescence. AID 1825, 2009. IEC-6 cytotoxicity, luminescence viability. inhibition, % at 5 µM. 0.78% of 290,000 active; in the data active means inhibition above about 22%;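 further: 0% = plate median of test compound wells and 100% = cytotoxic reference compound wells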
Ba/F3 V617F tox = reduced viability of JAK2V617F-dependent Ba/F3 cells, primary screen, JAK2V617F inhibitor project, cell-based, Ba/F3 EpoR-JAK2V617F, luminescence | ATP luminescence | inhibition, % at 5.6 µM | 1.1% of 220,000 active;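 active means inhibition above the campaign mean plus 3 SD over all tested compounds, cut at about 24% in these data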;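 further: cytokine-independent growth of Ba/F3 cells driven by EpoR plus mutant JAK2; 0% = DMSO-treated cells and 100% = JAK inhibitor I control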
KLF5 inh = KLF5 expression inhibitors, primary screen, DLD-1 cells, luminescence | inhibition, % at 5 µM | DLD-1 KLF5 promoter-luciferase reporter | 0.23% of 290,000 active | AID 1700, 2009;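 active means inhibition above a per-plate limit of that plate's mean compound inhibition plus 3 SD, cut at about 60% in these data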;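 further: 0% = DMSO wells and 100% = LY294002 at 200 µM; higher means less KLF5 promoter-driven luciferase light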
Active calls of the source: *; / = not tested or not shown. Most compounds without a hit are left out; they make up all but 2.2% or so of the library.

SMILES	BaF3 parental	aSyn 5UTR inh	APP transl inh	IEC-6 tox	Ba/F3 V617F tox	KLF5 inh
CCOC(=O)[C@@H]1[C@H]2COc3cc(OC)ccc3[C@@H]2N2C(=O)N(c3ccc(Cl)cc3)C(=O)[C@]12C	/	18	/	/	/	/
CCCNC(=O)c1ccc2c(=O)c(O)c(-c3ccc(F)cc3)[nH]c2c1	/	81*	/	/	/	/
COc1cc(Cn2c(-c3nonc3N)nc3ccccc32)ccc1C	3	96*	90*	10	1	1
O=C(N1CCOCCOc2ccccc2OCCOCC1)C(F)(F)F	/	1	/	-4	/	-10
Cc1ccc(C)c(N2CCN(C(=O)CCCn3ncn4c(cc5occc54)c3=O)CC2)c1	/	0	/	7	/	-13
CC1CCCCC1NC(=O)CN(C)S(=O)(=O)c1ccc2c(c1)c(=O)n(C)c(=O)n2C (configuration not stated)	/	-11	/	-2	/	-15
Cc1nn(C)c(C)c1CNC(=O)c1nn2c(c1Cl)NC(c1cccs1)CC2C(F)(F)F (configuration not stated)	32*	-11	3	4	15	14
CCOc1[nH]n(-c2ccccc2)c(=O)c1C=NCc1ccncc1	8	14	49*	7	8	-24
COC(=O)c1ccc2c(c1)C(C)(C)C(/C=C/c1ccc(OC)c(OC)c1OC)=[N+]2C	6	102*	29	11	2	6
S=C(Nc1cccnc1)Nc1cccc2cnccc12	11	66*	-1	4	7	-3
Cc1ccc(-n2[nH]c(=O)c3cccnc32)cc1	1	-10	-5	-7	-2	-25
O=c1c2ccccc2oc2cc(C#CC3(O)CCCCC3)ccc12	/	77*	/	/	/	/
Clc1cccc(C[n+]2cc(-c3ccccc3)n3c2CCC3)c1	65*	-11	-12	-12	65*	-14
Cc1ccc(N2C(=O)CC(Sc3ncn[nH]3)C2=O)cc1C (configuration not stated)	3	3	1	-1	5	-8
COc1ccc(-c2cc3c(nn2)-c2ccccc2C3=O)cc1	6	98*	-45	-5	3	-97
Nc1cc(=O)[nH]c(SCc2nc3ccccc3n2Cc2ccccc2)n1	3	-43	46*	-3	-4	-18
C/C(=N\NC(=O)C1CC1)c1ccc(OC(F)F)cc1	/	-2	/	2	/	-32
CCn1nnc2cc(C(=O)NCCc3ccccc3F)ccc21	/	63*	/	4	/	4
CC(C)(C)c1ccc(Cn2c(=N)n(CC(O)c3ccco3)c3ccccc32)cc1 (configuration not stated)	17	101*	9	-3	23	-45
Cc1ccc(-n2nc3c(=O)n(CC(=O)NCCc4cccs4)nc(C)c3c2C)cc1	/	43	/	6	/	-8
CC(=O)Nc1ccc(SCC(=O)c2cc(C)n(Cc3cccs3)c2C)cc1	7	68*	-112	5	1	-1
CCN(CC(=O)Nc1c(F)cccc1F)C(=O)c1cccc(S(=O)(=O)N(C)c2ccccc2)c1	/	15	/	/	/	/
Cc1c(O)c(=O)ccn1Cc1ccccc1	1	68*	26	-5	-2	-10
CCCCOc1ncnc2c1[nH]c1ccccc12	35*	-81	-11	4	0	-23
Cc1nc(C)c(/C(O)=C/c2nc3ccc([N+](=O)[O-])cc3oc2=O)o1	4	-20	-19	-7	-1	1
SMILES	BaF3 parental	aSyn 5UTR inh	APP transl inh	IEC-6 tox	Ba/F3 V617F tox	KLF5 inh
COc1cccc(Cn2c(-c3nonc3N)nc3ccccc32)c1	79*	96*	92*	9	86*	-38
Cc1ccc(C2Cc3cc(O)c(O)cc3CN2)cc1 (configuration not stated)	/	89*	/	/	/	/
COc1cc(C(=O)N/N=C/c2ccc(OC(=O)N3CCOCC3)cc2)cc(OC)c1OC	4	7	61*	9	1	-12
CCOCCn1c(N2CCN(c3ccccc3)CC2)nc2c1c(=O)[nH]c(=O)n2C	54*	-3	-16	-2	17	-20
COc1ccc(-n2nnnc2SCC(=O)N2CCN(C(=O)c3ccco3)CC2)cc1OC	5	16	6	-6	-1	-4
Cc1ccc(-n2nc3c(N4CCC(C(=O)NCCc5cccs5)CC4)nnc(C)c3c2C)cc1	/	90*	/	17	/	-30
Cc1nc(CN(C)C(=O)c2cc(COc3ccc4ncccc4c3)on2)cs1	38*	16	5	6	16	12
COc1ccc(N=Nc2ccc(O)c3ncccc23)cc1	4	44	/	10	-3	-13
O=C1/C(=C/c2ccccc2)CCCc2ccccc21	6	-24	-71	-5	1	-10
O=C(Nc1ccc(N2CCCC2)cc1)c1ccc(Cl)cc1Cl	/	-88	/	0	/	-60
Nc1nc(CCl)nc(Nc2ccccc2)n1	5	-53	-15	-2	4	-11
COc1c(/C=N/NC(=O)c2ccncc2)c(CCN(C)C(C)=O)cc2c1OCO2	-1	3	/	-2	1	-8
Cc1ccccc1NC(=O)c1cnc2ccccn2c1=O	5	62*	-104	6	1	-105
CCOC(=O)C1CCN(Cc2ccc(O)c3ncccc23)CC1	50*	31	41	1	82*	1
O=C1CCC2S/C(=C/Nc3ccc(C(F)(F)F)cc3)C(=O)N12 (configuration not stated)	7	99*	72*	7	-2	40
FC(F)(F)c1cc(Oc2ccccc2Cl)nc(-c2ccccn2)n1	1	64*	-5	16	-4	2
O=C(N/N=C\c1cc(Cl)ccc1O)c1ccc(S(=O)(=O)N2CCCCC2)cc1	5	113*	73*	2	-3	9
COCCNC(=O)c1cc(C(=O)CC(C)C)c[nH]1	1	2	-11	-3	4	4
Cc1cccc(Nc2nc(N)nc(CCl)n2)c1	-3	-53	/	14	14	20
COc1ccc(C(=O)N2CCN(c3cccc(Cl)c3)CC2)cc1	3	-4	-12	8	-1	-5
C=CCNC(=O)/C(=C\c1ccco1)NC(=O)c1ccco1	/	4	/	0	/	-3
C[n+]1ccccc1N1CCN(c2ccccc2Cl)CC1	62*	-12	14	-5	56*	-10
COc1ccc(C2c3ccc4ccccc4c3Oc3ncn(CCN4CCOCC4)c(=N)c32)cc1 (configuration not stated)	2	-13	-11	2	-2	-12
COC(=O)c1c(Oc2nc(OC)cc(OC)n2)cccc1Oc1nc(OC)cc(OC)n1	7	30	-3	-1	-1	-30
Cc1c(C)n(-c2ccccc2)c2ncnc(NCCN(C)C)c12	/	14	/	2	/	-26
CCOc1ccc(CN2CCN(CCCc3ccccc3)CC2CCO)cc1 (configuration not stated)	/	-5	/	0	/	-5
CCCCCSc1nnc(N)s1	2	-8	/	-7	-1	-17
